# High-throughput results from PubChem.
# This is a sample that favours compounds with a hit; in the whole collection about 1.2% have one here.
# GLA inh pH 4.5: alpha-galactosidase A (human) inhibition, pH 4.5; purified enzyme, 4-MU-alpha-Gal fluorescence, pH 4.5; activity change, negative = inhibition, % at 105 µM; AID 1467; P06280; 230,000 tested, under 10 active
# Target sequence (P06280 whole entry, looked up): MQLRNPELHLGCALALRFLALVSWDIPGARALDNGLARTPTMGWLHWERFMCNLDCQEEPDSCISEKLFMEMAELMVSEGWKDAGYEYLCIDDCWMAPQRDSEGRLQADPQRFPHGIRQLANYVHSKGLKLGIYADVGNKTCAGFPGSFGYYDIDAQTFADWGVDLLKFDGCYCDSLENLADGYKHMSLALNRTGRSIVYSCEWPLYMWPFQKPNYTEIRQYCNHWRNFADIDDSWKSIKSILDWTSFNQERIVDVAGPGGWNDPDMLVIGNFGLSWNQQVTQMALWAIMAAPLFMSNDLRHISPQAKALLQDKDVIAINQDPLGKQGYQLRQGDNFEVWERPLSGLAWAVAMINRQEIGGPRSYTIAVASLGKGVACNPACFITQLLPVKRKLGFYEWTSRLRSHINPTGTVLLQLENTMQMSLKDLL
# PKM2 act: increases activity of human pyruvate kinase M2 | hit rate 0.34% among 260,000 | Potency, µM (series often up to 57.5 µM), most hits filed as activators | purified PKM2, Kinase-Glo ATP luminescence, activation; response scale: 0% is enzyme alone, no compound | AID 1631 | P14618; further: nearly all actives have a fitted effect of over 55% in size
#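 Kinase-Glo luminescence reports ATP generated from ADP (0.1 mM) and PEP (0.5 mM) by purified hPK-M2 after 1 h at room temperature, pH 7.2 imidazole buffer; intermediate enzyme activity allows detecting inhibitors and activators.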
# HTT cytoprotect: Huntington cell model cytoprotection by ATP luminescence. PC12 HTT-Q103 induced, cytoprotection, ATP luminescence, 40 h. Potency, µM (top dose mostly 56.4 µM), hits mostly activators. hit rate 0.14% among 230,000. AID 1471; further: nearly all actives have a fitted effect of over 45% in size
#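 PC12 cells with ecdysone-inducible HTT exon 1 Q103-GFP, induced with 100 nM tebufenozide and co-treated with library compounds in a dose series (1536-well, 1500 cells/well). Cytoprotection read as ATP content by ATPlite luminescence.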
# HttQ103 aggreg: mutant huntingtin aggregation inhibition; PC12 HttQ103-GFP aggregates, Acumen cytometry, 40 h; Potency, µM (doses to about 46.1 µM), actives largely listed as inhibitors; hit rate 1.1% among 220,000; further: nearly all actives have a fitted effect of over 60% in size
#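 PC12 cells with ecdysone-inducible HTT exon1 Q103-GFP, induced by 100 nM tebufenozide, given compounds in a concentration series. GFP aggregates (1–25 um, 6 SD above background) counted in lysates by laser-scanning cytometry, 488 nm excitation.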
# aGal spleen mod: alpha-galactosidase A (human) modulation | P06280 | human spleen homogenate, 4MU-alpha-Gal fluorescence, 40 min | Potency, µM (doses to about 80 µM), actives largely listed as inhibitors | hit rate 0.008% among 240,000 | AID 2107
#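 Spleen homogenate 1 ug + cpd (titration) + 4-MU-alpha-D-galactopyranoside 1 mM; 37C 40 min; 50 mM citrate/phosphate pH 5.0, 0.01% Tween-20; stop pH 10; fluorescence 365/440; AC50 via Hill.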
# A number is an active result; 0 = inactive; ? = inconclusive; - = no result shown; ! = not confirmed by another sample; [ ] = remark or other dose. The call rests on the fitted dose curve; in most records, active means well fitted curve in the direction sought with a large enough effect; inconclusive means small, poorly fitted or top-dose-only effect, or another doubt; inactive means no such curve, though single readings can be large; an effect the other way counts as inactive or inconclusive.
SMILES,GLA inh pH 4.5,PKM2 act,HTT cytoprotect,HttQ103 aggreg,aGal spleen mod
Cc1ccc(CC2CC(=O)N(Cc3ccco3)C2=O)cc1 (configuration not stated),0,?,0,0,0
O=C(NNC(=O)c1ccc2ccccc2c1O)c1ccccc1Cl,0,0,0[10 µM],31.6µM,0
COC(=O)c1ccccc1S(=O)(=O)N(Cc1cc2ccc(OC)cc2[nH]c1=O)CC1CCCO1 (configuration not stated),0,0,0[10 µM],3.55µM,0
COc1ccc(S(=O)(=O)Nc2ccccc2C(=O)Nc2nc(-c3ccc(F)cc3)cs2)cc1OC,0,0,?,10µM,0
COc1ccc(-n2c(C)c([N+](=O)[O-])c3ccc(O)c(CN4CCCCC4)c32)cc1,0,0,0,10µM,0
CCOc1ccc2nc(SC3CC(=O)N(c4ccc(OC)cc4)C3=O)sc2c1 (configuration not stated),0,0,0,?,0
CN(c1ccc(C(=O)NCc2ccc3c(c2)OCO3)cc1)S(=O)(=O)c1ccccc1,0,16µM,0,0,0
O=c1[nH]c(=O)n([C@H]2C[C@H](O)[C@@H](CO)O2)cc1Br,0,-,3.55µM!,0,0
COc1ccc(N2C(=O)NC3CC2(C)Oc2ccc(Cl)cc23)cc1OC (configuration not stated),0,0,0,0,0
Cn1nc(C(F)(F)F)c(/C=N/OC(=O)c2ccccc2)c1SCc1ccc(Cl)cc1,0,0,0,?,0
O=C(CSc1nc2ccc(Cl)cc2[nH]1)c1ccc2c(c1)OCO2,0,7.9µM,0,0,0
COc1cc(CN2CCNC(=O)C2CC(=O)N2CCCO2)cc(OC)c1 (configuration not stated),0,14µM,0[10 µM],0[9.22 µM],0
COc1ccc(-c2nnc3n2N=C(c2ccc(OC)c(OC)c2)CS3)c(OC)c1,-,-,-,-,0
CC(=O)Nc1ccc(S(=O)(=O)N2CCN=C2SCc2cccnc2)cc1,0,15.8µM,0,0,0
COc1ccc2[nH]cc(C(O)CN3CCN(c4ccccc4)CC3)c2c1 (configuration not stated),0,0,0[0.074 µM],?,0
OCl,-,-,?,0,0
O=C(CN1CCN(Cc2ccccc2)C1=O)NCc1ccc(Cl)cc1,0,0,?,0,0
O=C1[C@H]2[C@H]3[C@H](O)[C@H](O)C/C(=N/OC[C@@H](O)COCc4ccco4)[C@@H]3CC[C@@H]2C(=O)N1c1cccc(Oc2ccccc2)c1,-,-,0[10 µM],-,0[17.5 µM]
Cc1ccc(O)c(NC2=C(Cl)C(=O)N(Cc3ccccc3)C2=O)c1,0,8.9µM,0,?,0
Oc1cccc2ccc(Nc3ccccn3)nc12,0,0,0[10 µM],3.55µM,0
Cc1ccc(-c2nc(CN3CCCCC3CCN3CCCC3=O)c(C)o2)o1 (configuration not stated),0,0,3.98µM,0[9.22 µM],0
Cc1c(-c2ccccc2)oc2c(C(=O)N3CCN(c4ccc([N+](=O)[O-])cc4)CC3)cccc2c1=O,0,0,0[10 µM],4µM,0
CC(=O)C(=O)O,-,-,-,-,0
CCN(CC)CCNc1ccc(CO)c2sc3ccccc3c(=O)c12,0,0,0,12.6µM,0
O=c1[nH]c(=O)c2nc3c4ccccc4c4ccccc4c3nc2[nH]1,0,11µM,0[10 µM],0[9.22 µM],0
SMILES,GLA inh pH 4.5,PKM2 act,HTT cytoprotect,HttQ103 aggreg,aGal spleen mod
O=C(O)[C@@H]1CS[C@@]2(CCCN(Cc3ccccc3)C2)N1,-,-,0[10 µM],-,-
COc1ccc2cc(CN(CC3CCCO3)S(=O)(=O)c3ccc(C(C)=O)cc3)c(=O)[nH]c2c1 (configuration not stated),0,0,0,0,0
N#CCCCS(=O)(=O)c1nnnn1C1CCCCC1,0,-,-,-,0
COC(=O)c1ccc2nc(Nc3nc4c(F)cc(F)cc4s3)sc2c1,?,0,-,6.31µM,0
O=C1[C@H]2[C@H]3[C@H](O)[C@H](O)C/C(=N/OCc4ccccc4)[C@H]3CC[C@@H]2C(=O)N1c1cccc(Oc2ccccc2)c1,-,-,0[10 µM],-,0[17.5 µM]
CC(C)CCC[C@@H](C)[C@H]1CC[C@H]2[C@@H]3CC[C@@H]4C[C@H](O)CC[C@]4(C)[C@H]3CC[C@]12C,-,-,0,0,-
NC(=O)C1CCCN1C(=O)C(Cc1cnc[nH]1)NC(=O)C1CCC(=O)N1 (configuration not stated),-,-,-,-,0
C(=N\Nc1nc2ccccc2[nH]1)/c1ccc2ncccc2c1,0,0,0[10 µM],0[9.22 µM],0
Cc1cc(NC(=O)c2cc(-c3cccs3)on2)no1,0,0,0,7.1µM,0
CC1=C(C)C[C@@]23CCCN2C(=O)CCC[C@H]3C1,0,-,0,-,0
C=CC[C@@H]1C=C[C@@H](O/N=C\[C@@H](NS(=O)(=O)c2ccc(C)cc2)[C@H](C)/C=C\CC(=O)OC)[C@@H](CO)O1,-,-,0[10 µM],-,0[17.5 µM]
OC1OC[C@H](O)[C@@H](O)[C@H]1O (some centres not stated),-,-,-,-,0
COc1ccc(-c2nn(-c3ccccc3)cc2C(=O)NC(=S)NNC(=O)c2ccncc2)cc1,0,0,0,10µM,0
OC[C@H]1OC(O)[C@@H](O)[C@@H](O)[C@H]1O (some centres not stated),-,-,-,-,0
Cc1ccc(-c2nn(-c3ccccc3)cc2CN(Cc2ccccc2)C(=O)c2ccco2)o1,0,25µM,0,?,0
C=CCOn1c(C)c(C(C)=O)c2c3nonc3ccc21,0,0,0[1.9 µM],11µM,0
CCN(CC)c1nc2nonc2nc1N(CC)CC,0,0,0,0.45µM,0
COc1ccc(C(=O)c2c(O)cc(-c3ccc(OC)cc3)oc2=O)cc1,0,0,0[10 µM],0,0
C=C[C@]1(C)C[C@H](OC(=O)CO)[C@]2(C)C3C(=O)CC[C@]3(CC[C@H]2C)[C@H](C)[C@H]1O (some centres not stated),-,-,0[10 µM],-,-
Cc1ccc(S(=O)(=O)N2CCN(S(=O)(=O)c3ccc4c(c3)OCCO4)CC2)cc1,0,?,0,0,0
CC(C)CCC[C@@H](C)[C@@H]1CC[C@@H]2[C@H]3CC[C@H]4C[C@@H](N)CC[C@@]4(C)[C@@H]3CC[C@]21C,-,-,0[10 µM],-,-
Clc1ccc(C[n+]2cc(-c3ccccc3)n3c2CCCCC3)c(Cl)c1,0,0,0[10 µM],11µM,0
Cc1ccc(Cn2ncc3c(N4CCCC4)ncnc32)cc1,0,12.6µM,0[0.074 µM],0,0
